# Source: PubChem (several laboratories)
# Sampled rows, rich in hits. Any-hit rate of the full collection: about 3.1%.
# Peg3 prom inh: reduces Peg3 promoter-driven luciferase expression in HeLa. HeLa PEG-Prom luciferase reporter, luminescence, overnight. inhibition, % at 20 µM. 1.7% of 360,000 active;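 active = inhibition of at least 50% at 20 µM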
# TRPM1 prom inh: inhibitors of MITF-driven TRPM1 promoter in melanoma cells | inhibition, % at 12.5 µM | SK-MEL-5 TRPM1 promoter luciferase, 24 h | 0.83% of 330,000 active;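 active = mean inhibition across replicates of 60% or more, whatever share of single replicates reaches that level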
# CF NFkB inh: blocks PAF-induced NF-kB reporter in cystic fibrosis cells; 0.86% of 360,000 active; inhibition, % at 5 µM; AID 588850; KKLEB NF-kB-GFP reporter, GFP fluorescence overnight;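 active = at least 50% inhibition at 5 µM, scaled per plate between neutral and stimulator controls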;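 also: PAF is a Pseudomonas aeruginosa culture filtrate used as stimulus; plate controls were PAF-stimulated DMSO wells for no effect and unstimulated DMSO wells for full effect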
# HIF-2a inh: blocks HIF-2a reporter activity; 786-0 RCC cells HIF-2a reporter, luciferase luminescence, overnight; inhibition, % at 18.8 µM; 0.72% of 360,000 active; AID 624352;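 active = inhibition of the luminescence signal of 40% or more relative to plate controls, in a single-dose primary screen at 18.75 µM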
# ABHD5 PLIN5 PPI: inhibitors of human ABHD5-perilipin-5 interaction; inhibition, % at 4 µM; Split G. princeps luciferase complementation, luminescence, 4 h; 0.78% of 360,000 active;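 active = inhibition above the mean inhibition across every tested compound plus 3 SD, cut at about 22% in these data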;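 also: 0% = DMSO only wells and the 100% control is not disclosed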
# Target sequence (Q00G26 whole entry, looked up): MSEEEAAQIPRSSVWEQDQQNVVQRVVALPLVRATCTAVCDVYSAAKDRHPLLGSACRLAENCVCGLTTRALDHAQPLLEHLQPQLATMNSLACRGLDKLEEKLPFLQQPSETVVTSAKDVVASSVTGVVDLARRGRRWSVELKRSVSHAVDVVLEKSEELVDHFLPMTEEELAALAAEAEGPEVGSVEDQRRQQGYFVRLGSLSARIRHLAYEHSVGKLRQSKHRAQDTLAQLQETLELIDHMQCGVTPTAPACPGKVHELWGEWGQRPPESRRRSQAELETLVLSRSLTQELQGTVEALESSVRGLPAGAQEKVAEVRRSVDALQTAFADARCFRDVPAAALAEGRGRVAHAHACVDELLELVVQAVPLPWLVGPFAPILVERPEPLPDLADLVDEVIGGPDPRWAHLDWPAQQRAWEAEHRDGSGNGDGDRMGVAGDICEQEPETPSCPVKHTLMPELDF
# Target sequence (Q8WTS1 whole entry, looked up): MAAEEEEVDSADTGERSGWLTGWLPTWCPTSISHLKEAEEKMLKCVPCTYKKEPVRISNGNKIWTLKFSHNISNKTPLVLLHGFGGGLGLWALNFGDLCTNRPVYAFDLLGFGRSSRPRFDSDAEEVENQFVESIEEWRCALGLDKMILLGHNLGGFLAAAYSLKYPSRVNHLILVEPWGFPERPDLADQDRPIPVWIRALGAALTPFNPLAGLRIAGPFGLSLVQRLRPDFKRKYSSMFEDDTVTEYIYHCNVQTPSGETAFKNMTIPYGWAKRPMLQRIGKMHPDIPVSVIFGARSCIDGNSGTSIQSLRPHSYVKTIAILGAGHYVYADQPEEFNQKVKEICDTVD
# KKLEB tox: CF airway cell cytotoxicity counter-screen. KKLEB CF airway cells viability, ATPlite luminescence, overnight; hits give low values; cells stimulated with P. aeruginosa culture filtrate. activity change (cytotoxicity), % at 5 µM. 0.36% of 360,000 active. AID 602141;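 active = corrected activity change at or below -50% at 5 µM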
# CF NFkB conf: CF NF-kB inhibition confirmation, single concentration; shares compounds with CF NFkB inh; KKLEB CF airway cells, PAF-induced NF-kB-GFP fluorescence, overnight; AID 602472; 64% of 1,300 active; inhibition, % at 5 µM; in the data active = inhibition above about 40%;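 also: stimulus PAF is a Pseudomonas aeruginosa filtrate and not platelet activating factor; plate controls were DMSO wells with stimulus for no effect and unstimulated DMSO wells for full effect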
# An asterisk follows results filed as active; i = inactive; . = no result given; ! = not active in a repeat.
SMILES,Peg3 prom inh,TRPM1 prom inh,CF NFkB inh,HIF-2a inh,ABHD5 PLIN5 PPI,KKLEB tox,CF NFkB conf
Cc1ccc(S(=O)(=O)N2[C@@H](c3ccc(C(C)(C)C)cc3)C(C(=O)O)=CC[C@H]2c2ccc(C(C)C)cc2)cc1,20.8,9.0,62.3*,15.7,1.6,12.0,53.0*
COc1ccc(N=Cc2cc3c(cc2O)OC(N)=C(C#N)C3c2ccccc2)cc1 (stereo not given),19.8,11.3,56.3*,38.5,-10.6,13.5,84.8*
Cc1nnc(Sc2nc3ccccc3o2)c2ccccc12,-101.7,-21.7,55.2*,-39.6,8.7,-35.4,52.1*
C[C@@H]1CC=C[C@@H]2[C@H]1C(=O)N(Cc1ccccc1)[C@H]2c1ccccc1Br,26.5,4.2,21.4,1.0,1.9,-4.0,.
Cc1ccc(CNC(=O)Cn2cnc3c(OCc4ccccc4)ncnc32)o1,16.7,0.7,-6.5,-4.9,-0.9,-10.5,.
Cc1c2ccncc2cc2c1[nH]c1ccccc12,49.8,-40.7,55.4*,18.2,5.1,-45.5,20.7
CC1CN(C(=O)COC(=O)c2nn(-c3ccccc3)c(=O)c3ccccc23)CC(C)O1 (stereo not given),-4.8,9.7,-0.6,12.0,3.8,3.5,.
CCCCc1ccc(NC(=S)NCc2cccc(OC)c2)cc1,3.6,7.3,-19.0,-1.3,-6.6,13.2,.
COc1ccc(NC(=O)COC(=O)c2c(NC(C)=O)sc(C)c2C)cc1,4.5,.,55.6*,-9.5,4.5,-45.1,24.0
Cc1ccc2oc(C(F)(F)C(F)F)cc(=O)c2c1,10.0,-3.6,8.2,7.9,5.6,-15.1,.
CN(C)/C=C/C(=O)c1ccc2noc(-c3ccc(F)cc3)c2c1,-2.8,-17.2,42.6,-9.9,0.8,0.3,.
CCC(=O)N1CCN(c2ccc(NC(=O)c3ccco3)cc2Cl)CC1,-53.7,-27.1,-1.6,-45.8,2.6,18.8,.
CCCCCCc1cc2cc(C(=O)Nc3ccccc3OC)c(=O)oc2cc1O,2.6,3.5,53.6*,9.2,-4.1,-42.4,55.3*
COc1ccc(CN2C[C@H]3CCCN3c3cc(Br)ccc3S2(=O)=O)cc1,11.1,34.5,52.8*,10.4,-8.3,-6.5,56.2*
C#CCOCCOCCOCCNc1nc(N2CCOCC2)nc(N2CCN(C(=O)CCCCCCCCCCNC(=O)[C@@H](CCC(=O)O)n3cc(CCCCCN)nn3)CC2)n1,-7.2,-12.2,-1.4,9.4,7.2,13.8,.
CCCN1CCN(CCCNC(=S)Nc2ccc(OC)cc2)CC1,6.8,2.6,13.1,9.9,0.0,17.3,.
CSc1ccc(Cl)c(C(=O)NCCCn2ccnc2)c1,11.0,6.4,14.6,12.8,0.8,-0.2,.
CN(C)c1ccc(Nc2ncnc3ccc(Br)cc23)cc1,-0.2,-14.5,73.1*,-13.6,-0.8,-9.5,92.8*
O=S(=O)(c1cnc(Cl)c(Cl)c1)N1CCc2ccccc21,42.0,15.4,-30.2,21.8,3.3,3.4,.
CN(C)C(CNC(=O)c1cccc(S(=O)(=O)NCc2ccccc2)c1)c1ccco1 (stereo not given),6.1,3.4,-9.6,13.7,-2.0,4.3,.
Nc1ncnc(Sc2ccc(Cl)cc2)c1[N+](=O)[O-],-7.3,-0.1,64.0*,-20.1,1.5,-13.4,61.8*
CC(=O)Nc1ccc(/C(C)=N/Nc2nc(Nc3ccccc3)nc(N3CCOCC3)n2)cc1,-12.1,-85.0,-5.3,-10.9,-3.6,-9.0,.
COc1ccc(/C=C/C(=O)c2cc(Br)ccc2O)cc1OC,3.0,-14.0,4.4,5.6,0.8,-2.2,.
COc1ccc(-c2cn[nH]c2-c2ccc(OC)cc2O)cc1,28.3,6.2,72.4*,9.1,-2.1,-5.0,79.8*
Cc1ccc(NC(=S)N(CCCN2CCCC2)Cc2cccn2Cc2ccc(Cl)cc2)cc1C,101.5*,22.7,50.6*,-26.7,13.8,-42.9,27.7
SMILES,Peg3 prom inh,TRPM1 prom inh,CF NFkB inh,HIF-2a inh,ABHD5 PLIN5 PPI,KKLEB tox,CF NFkB conf
Cc1cccc(Nc2ncnc3ccc(Br)cc23)c1,2.5,-16.8,58.5*,28.4,6.1,-10.1,71.8*
Cc1ccc(Nc2c([N+](=O)[O-])c(=O)oc3ccccc23)cc1C,-1.3,29.6,17.7,-42.2,5.1,-14.5,.
COc1ccc(C(=O)c2coc3c2C(=O)C(=O)c2ccccc2-3)cc1,-153.5,-21.5,43.5,-30.3,11.3,11.2,.
Cc1nc(Nc2ccncc2)c2oc3ccccc3c2n1,32.1,-4.7,-76.9,16.6,4.4,5.2,.
CCN(CC)C(=O)c1nn(-c2ccccc2)c2c1C1CCC2(C)C1(C)C (stereo not given),28.7,32.8,14.9,-5.3,-0.9,-13.6,.
COc1ccc(CC(N)c2csc(NC(=O)Nc3ccc(OC)cc3)n2)cc1 (stereo not given),14.8,.,-19.1,-4.8,1.8,-6.5,.
Cc1cn(-c2cc(C(=O)Nc3ccc(C)c(NC(=O)C(=O)c4c[nH]c5ccccc45)c3)cc(C(F)(F)F)c2)cn1,28.7,11.8,50.2*!,24.2,-5.0,-0.4,21.2
O=C(COC(=O)C1CCN(c2ccc(C(F)(F)F)cn2)CC1)Nc1cccc(F)c1,-12.0,-4.3,64.0*,-4.3,-12.6,-17.5,19.3
Cc1cccc(NC(=O)c2ccc([N+](=O)[O-])o2)n1,13.6,22.0,61.2*,-2.8,-0.5,-24.8,7.8
CC(C)(C)c1ccc(CC(=O)N2CCC2(C)C(=O)Nc2cccc3ccccc23)cc1 (stereo not given),16.2,.,6.2,19.8,-17.5,-1.5,.
CCCNC(=O)Nc1ccc2c(c1)OC[C@H](C)N(C(=O)C1CCCCC1)C[C@@H](C)[C@H](OC)CN(C)C2=O,.,.,.,12.1,-3.1,.,.
CCC1Nc2ncnc(N3CCCCC3)c2N(Cc2ccc(C)cc2)C1=O (stereo not given),6.9,-3.8,71.4*!,18.9,-5.2,-10.2,17.3
CCOc1ccc(NCc2cc3c(C(C)(C)C)nn(-c4ccccc4)c3[nH]c2=O)cc1,-1.1,21.1,55.4*,13.9,1.2,31.7,72.9*
COc1ccc(-c2cn[nH]c2-c2ccc(OCc3ccccc3F)cc2O)cc1OC,45.5,11.9,59.5*,19.8,-7.0,-22.3,60.5*
Cc1cccc(N2CCN(C(=O)CCn3c(=S)[nH]c4cc5c(cc4c3=O)OCO5)CC2C)c1 (stereo not given),63.5*,-10.0,69.0*,-8.0,-4.8,0.7,101.2*
O=C(O)c1ccc(CNC(=O)c2ccc(C(F)(F)F)cc2)cc1,5.2,19.2,6.6,9.5,-3.9,-11.9,.
CCOc1ccccc1C(=O)NCC(=O)N1CCN(Cc2ccc3c(c2)OCO3)CC1,-0.4,-22.4,74.2*,0.2,5.2,-14.0,31.3
Cc1ccc(S(=O)(=O)NC(=O)Nc2ccc(C)cn2)cc1,-4.8,-1.5,-7.7,-13.4,-4.7,0.7,.
CC(C)C[C@H](NC(=O)N1CC(=O)Nc2ccccc21)C(=O)N[C@H](C(=O)O)c1ccccc1,20.6,6.0,1.1,11.8,-5.3,-0.3,.
